Experimental data taken from ChEMBL document CHEMBL3988442, “University of Dundee, Small-Polar-MMV Screening Library” (2021).
Among all 69,000 compounds or so, about 950 (1.4%) showed an effect of 50% or more. What follows is part of a selection rich in strong results, with near analogues and random picks from the rest.

These molecules were tested on Mycobacterium tuberculosis (assay: Cornell M. t heat shock assay; also: in the data most compounds retested in dose-response had high values).
Format: functional, organism-based
Design: dose or concentration left out as unconfirmed

Row | Structure (SMILES) | Percent Effect [%]
1 | Cc1cnn(CC2CCCN2CC(=O)NC2CCOCC2)c1 (configuration not stated) | -0.7823
2 | CCOCCOC(C)C(=O)Nc1nccn1Cc1ccccc1 (configuration not stated) | 28.47
3 | Cn1cc(C[C@H]2[C@H](O)CCN2CC2CCOCC2)cn1.O=C(O)C(F)(F)F | 6.354
4 | c1ccc(-c2nc3c(c(NCCc4c[nH]cn4)n2)CCNC3)cc1 | 103.9
5 | COc1cccc2c(C)c(C(=O)N3CCNCC3C(N)=O)[nH]c12.Cl (configuration not stated) | -6.521
6 | Cc1cnn(CC2CCCCN2Cc2cnc(C)s2)c1 (configuration not stated) | 18.92
7 | c1ccc(CCN2CCCC2c2cccc(Nc3nccs3)n2)cc1 (configuration not stated) | 104.9
8 | O=C(O)C(F)(F)F.O=C(O)C(F)(F)F.O=C1COC2(CCN(Cc3ccncc3)CC2)CN1 | -17.34
9 | COC(=O)N1CCC(Nc2cccc(F)c2C(C)=O)CC1 | 5.265
10 | CN1CCCC1c1cccc(Cc2ccc(F)cc2)n1 (configuration not stated) | 24.93
11 | Cc1cc(C)c(CNC(=O)NCCNc2cnccn2)c(=O)[nH]1 | -7.276
12 | O=C(C1CC1)N1CC[C@@H]2[C@H](CC1)N(Cc1cccnc1)CCS2(=O)=O.O=C(O)C(F)(F)F.O=C(O)C(F)(F)F | -20.85
13 | CN(CCCOc1ccccc1)Cc1nc2c(cnn2C)c(=O)[nH]1 | -3.727
14 | CCc1cnc(CN(C)C2CCN(CC(=O)Nc3cc(C)on3)C2)o1 (configuration not stated) | -19.35
15 | CC(C)Nc1oc(-c2ccc(S(=O)(=O)N(C)C)o2)nc1C#N | -8.92
16 | O=C(O)C(F)(F)F.O=C(O)C(F)(F)F.O=C(c1cscn1)N1CCC2(CN(Cc3ccncc3)C2)C1 | -52.86
17 | CCOc1cc(CN[C@@H]2COC[C@H]2Cc2cc(C)no2)ccc1O.O=C(O)CC(O)(CC(=O)O)C(=O)O | -17.97
18 | CCCC(NC(=O)c1ccccn1)c1nnc2ccccn12 (configuration not stated) | -4.17
19 | CC(NC(=O)NCc1ccccc1)(C(=O)O)c1ccco1 (configuration not stated) | -8.455

Row | Structure (SMILES) | Percent Effect [%]
20 | Cn1cc(CN2CC[C@H]3O[C@H](C(=O)Nc4cnccn4)CC[C@H]32)cn1.O=C(O)C(F)(F)F | -14.77
21 | Cc1noc(C)c1CN1CCO[C@H]2CN(Cc3cncn3C)C[C@H]21.O=C(O)C(F)(F)F.O=C(O)C(F)(F)F | -21.37
22 | O=C(NC1CCCN(c2ccc(OC(F)F)cc2)C1)c1cnccn1 (configuration not stated) | 27.97
23 | CN1CC2(CCN(CC3CC3)CC2)COc2ccccc2S1(=O)=O.O=C(O)C(F)(F)F | -26.67
24 | O=C(Nc1ccccn1)c1csc(NC2CCCC2)n1 | 105.9
25 | CN1CCCC(c2cncc(C(=O)NCc3ccccc3Cl)n2)C1.O=CO (configuration not stated) | 5.616
26 | Cc1nc(C)n(CC2CCCN(c3ncnc4ccccc34)C2)n1 (configuration not stated) | -1.971
27 | COCc1nn(C(C)C)c2c1CCN(Cc1nccs1)C2.O=C(O)C(F)(F)F | -16.62
28 | CC1=N[C@@]2(CC[C@@H]3CN(Cc4ccc(C)cc4)C[C@@H]32)C(=O)N1CC1CC1.O=C(O)C(F)(F)F | 0.8614
29 | CC(C)N(C)Cc1cnc2n1CCN(Cc1ccco1)C2.O=C(O)C(F)(F)F.O=C(O)C(F)(F)F | -12.15
30 | Cc1cccc(OCCCNC(=O)Cn2ccc(C)cc2=O)c1 | 9.396
31 | Fc1ccc(OCc2nnc([C@H]3CCN(Cc4ccncc4)C3)o2)cc1 | 43.75
32 | Fc1ccccc1CC1CCN(Cc2cscn2)CC1 | -8.017
33 | CC(C)Oc1cccc(CN2CCC(c3n[nH]c4ncccc34)CC2)c1 | -24.22
34 | CC1CCCCN1c1nc2c(c(=O)[nH]1)CCN(Cc1ccccn1)C2 (configuration not stated) | -29.02
35 | CCOc1ccnc(N2CCN(Cc3ncccc3C)CC2)n1 | 17.62
36 | Cc1cnn(CC2CCCCN2Cc2nc(C)c3ccccc3n2)c1 (configuration not stated) | 67.77
37 | Fc1cccc(Nc2nc(N3CCCC3)nc3c2CNCC3)c1 | 102.4
38 | CCCn1cc(NC(=O)c2cccc(CN3CC=CC3)c2)nn1 | -7.923

Row | Structure (SMILES) | Percent Effect [%]
39 | Cc1ccc(CN2C[C@H]3C[C@H](C(=O)Nc4cccnc4)[C@@H](C2)O3)cc1 | 0.4433
40 | CC(C)Cc1cc(C(=O)NC(C)(C)CN2CCCCCC2)on1 | 72.52
41 | CCC(CN1CCOCC1)n1cncc1-c1ccc2c(c1)CCCN2C.Cl (configuration not stated) | 16.42
42 | CN1CCC(CNC(=O)c2cccc(C(F)(F)F)c2)c2ccccc21 (configuration not stated) | 80.18
43 | CN(C)[C@@H]1CN(Cc2ccc(O)cc2)C[C@H]1c1cn(C)c2ccccc12.Cl | 10.72
44 | Cc1cnc(NC(=O)c2cccc(CN(C)Cc3ncccc3C)c2)s1 | 62.95
45 | Cc1cnn(CC2CCCN2Cc2noc(C)n2)c1 (configuration not stated) | -1.003
46 | Cc1cc(C)n(C2=NC(NCCC(C)C)c3c(sc4c3CCCC4)N2)n1 (configuration not stated) | 11.87
47 | COCCN1C(=O)CC(N2CCN(c3ccccc3)CC2)C1=O (configuration not stated) | 12.72
48 | CCCn1cc(-c2cc(-c3c[nH]cn3)c(C#N)c(N)n2)c(C)n1 | 15.71
49 | CNS(=O)(=O)CCNc1cc(C)nc2cc(C)nn12 | 10.96
50 | CN(C)S(=O)(=O)N1CCN(c2ccnc(N3CCCCC3)n2)CC1 | -3.243
51 | CCc1ccc(CN(CCCn2ccnc2)Cc2ccc(C)s2)o1.O=C(O)CC(O)(CC(=O)O)C(=O)O | 103.6
52 | CC(C)NC(=O)N1CCc2ncnc(-c3ccncc3)c2CC1.O=C(O)C(F)(F)F | 36.54
53 | CO[C@@H]1CO[C@@]2(CCCN(Cc3nc(C)cs3)C2)C1.O=C(O)C(F)(F)F | 0.7459
54 | OCC1(CC2CCCCO2)CCN(c2cnc3ccccc3n2)CC1 (configuration not stated) | 103.4
55 | CCCC1CCCN(Cc2csc(-c3ncccn3)n2)CC1 (configuration not stated) | 31.96
56 | CCOC1COC2(CCN(CC3CCOCC3)CC2)C1.O=C(O)C(F)(F)F (configuration not stated) | -19.84
57 | Oc1cc(-c2nccs2)nc(C2CCN(Cc3cccs3)CC2)n1 | 15.4
